From ChEMBL document CHEMBL1961873, “Compounds: GSK PKIS; Assays: Nanosyn kinase panel” (2012)

Legend:
[1] = molecular target: T1, Inhibitor of nuclear factor kappa-B kinase subunit epsilon (Homo sapiens) (UniProt Q14164); details: at 1 µM;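 also: reported values are averaged percent inhibition figures against human IKKε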
T1 sequence (whole entry): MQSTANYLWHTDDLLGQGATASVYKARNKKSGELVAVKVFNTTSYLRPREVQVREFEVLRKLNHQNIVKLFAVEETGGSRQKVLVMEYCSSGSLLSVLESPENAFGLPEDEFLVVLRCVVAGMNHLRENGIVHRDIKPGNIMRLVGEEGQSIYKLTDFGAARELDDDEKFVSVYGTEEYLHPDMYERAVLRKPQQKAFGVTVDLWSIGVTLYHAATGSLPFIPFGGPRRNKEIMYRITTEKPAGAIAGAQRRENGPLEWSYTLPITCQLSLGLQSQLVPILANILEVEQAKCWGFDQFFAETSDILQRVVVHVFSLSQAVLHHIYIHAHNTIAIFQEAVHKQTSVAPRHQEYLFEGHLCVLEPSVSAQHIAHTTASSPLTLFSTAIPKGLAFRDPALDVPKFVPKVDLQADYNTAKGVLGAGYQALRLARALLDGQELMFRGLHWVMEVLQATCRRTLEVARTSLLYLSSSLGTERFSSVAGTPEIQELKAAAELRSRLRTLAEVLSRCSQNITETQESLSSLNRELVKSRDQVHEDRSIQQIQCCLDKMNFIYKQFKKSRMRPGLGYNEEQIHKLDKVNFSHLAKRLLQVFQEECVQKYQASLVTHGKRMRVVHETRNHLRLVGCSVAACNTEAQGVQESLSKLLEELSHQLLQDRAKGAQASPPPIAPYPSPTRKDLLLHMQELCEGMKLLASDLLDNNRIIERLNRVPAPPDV

[2] = molecular target: T2, Serine/threonine-protein kinase Nek1 (Homo sapiens) (UniProt Q96PY6); details: at 0.1 µM
T2 sequence (whole entry): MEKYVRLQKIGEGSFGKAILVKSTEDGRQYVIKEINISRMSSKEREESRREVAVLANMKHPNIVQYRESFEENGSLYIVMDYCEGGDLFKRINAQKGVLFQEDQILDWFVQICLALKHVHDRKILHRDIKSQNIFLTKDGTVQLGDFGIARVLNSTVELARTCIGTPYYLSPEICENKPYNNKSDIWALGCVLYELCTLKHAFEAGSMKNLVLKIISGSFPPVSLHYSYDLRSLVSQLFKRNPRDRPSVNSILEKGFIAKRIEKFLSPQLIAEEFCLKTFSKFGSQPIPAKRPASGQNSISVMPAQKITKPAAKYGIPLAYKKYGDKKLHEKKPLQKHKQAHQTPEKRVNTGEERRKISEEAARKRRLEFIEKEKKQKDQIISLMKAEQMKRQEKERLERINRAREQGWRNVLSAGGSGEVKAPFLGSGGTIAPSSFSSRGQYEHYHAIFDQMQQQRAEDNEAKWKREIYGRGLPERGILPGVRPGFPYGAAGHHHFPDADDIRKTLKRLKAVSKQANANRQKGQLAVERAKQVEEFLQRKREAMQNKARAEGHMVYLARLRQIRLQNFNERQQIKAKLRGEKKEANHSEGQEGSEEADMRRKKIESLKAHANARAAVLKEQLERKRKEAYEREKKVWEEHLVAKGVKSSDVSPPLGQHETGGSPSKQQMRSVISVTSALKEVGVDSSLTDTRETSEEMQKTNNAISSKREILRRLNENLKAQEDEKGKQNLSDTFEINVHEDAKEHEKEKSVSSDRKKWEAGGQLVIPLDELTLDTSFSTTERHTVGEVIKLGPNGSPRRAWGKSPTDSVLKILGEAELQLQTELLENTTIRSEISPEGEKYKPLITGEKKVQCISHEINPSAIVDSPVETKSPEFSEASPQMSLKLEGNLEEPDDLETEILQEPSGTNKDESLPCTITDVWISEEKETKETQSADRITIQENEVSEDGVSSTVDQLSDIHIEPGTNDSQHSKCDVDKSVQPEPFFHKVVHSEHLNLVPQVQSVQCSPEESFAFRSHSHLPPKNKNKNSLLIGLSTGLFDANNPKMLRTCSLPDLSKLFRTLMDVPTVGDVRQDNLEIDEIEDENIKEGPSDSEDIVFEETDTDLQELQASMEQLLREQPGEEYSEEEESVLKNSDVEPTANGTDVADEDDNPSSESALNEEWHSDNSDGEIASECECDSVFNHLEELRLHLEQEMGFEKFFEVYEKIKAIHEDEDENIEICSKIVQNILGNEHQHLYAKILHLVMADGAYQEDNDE

[3] = molecular target: T2, Serine/threonine-protein kinase Nek1 (Homo sapiens); details: at 1 µM
[4] = molecular target: T3, Serine/threonine-protein kinase Nek2 (Homo sapiens) (UniProt P51955); details: at 0.1 µM
T3 sequence (whole entry): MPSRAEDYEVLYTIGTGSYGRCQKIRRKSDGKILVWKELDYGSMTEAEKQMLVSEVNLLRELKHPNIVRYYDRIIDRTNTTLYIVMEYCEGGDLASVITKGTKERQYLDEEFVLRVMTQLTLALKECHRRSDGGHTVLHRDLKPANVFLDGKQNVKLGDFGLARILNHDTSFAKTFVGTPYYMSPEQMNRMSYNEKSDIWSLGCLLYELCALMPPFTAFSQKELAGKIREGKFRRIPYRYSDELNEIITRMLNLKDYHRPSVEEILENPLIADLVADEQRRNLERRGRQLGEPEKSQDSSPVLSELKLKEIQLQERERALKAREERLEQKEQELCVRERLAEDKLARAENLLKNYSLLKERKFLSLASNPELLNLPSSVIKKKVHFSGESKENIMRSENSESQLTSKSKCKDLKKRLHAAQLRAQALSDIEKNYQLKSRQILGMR

[5] = molecular target: T3, Serine/threonine-protein kinase Nek2 (Homo sapiens); details: at 1 µM
[6] = molecular target: Serine/threonine-protein kinase Nek6 (Homo sapiens) (UniProt Q9HC98); details: at 0.1 µM
Chain of Serine/threonine-protein kinase Nek6 (Homo sapiens) (Q9HC98 whole entry): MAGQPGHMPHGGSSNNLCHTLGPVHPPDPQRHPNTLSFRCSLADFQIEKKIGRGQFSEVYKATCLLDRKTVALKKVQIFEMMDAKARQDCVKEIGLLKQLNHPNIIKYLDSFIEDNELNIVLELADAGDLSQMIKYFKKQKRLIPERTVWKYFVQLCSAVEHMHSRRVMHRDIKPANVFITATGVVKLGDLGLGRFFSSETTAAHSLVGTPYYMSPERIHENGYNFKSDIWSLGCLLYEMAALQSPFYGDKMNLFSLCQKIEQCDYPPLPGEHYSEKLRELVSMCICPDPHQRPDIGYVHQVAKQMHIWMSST

[7] = molecular target: Serine/threonine-protein kinase Nek6 (Homo sapiens) (UniProt Q9HC98); details: at 1 µM
[8] = molecular target: Serine/threonine-protein kinase Nek7 (Homo sapiens) (UniProt Q8TDX7); details: at 0.1 µM
Chain of Serine/threonine-protein kinase Nek7 (Homo sapiens) (Q8TDX7 whole entry, looked up): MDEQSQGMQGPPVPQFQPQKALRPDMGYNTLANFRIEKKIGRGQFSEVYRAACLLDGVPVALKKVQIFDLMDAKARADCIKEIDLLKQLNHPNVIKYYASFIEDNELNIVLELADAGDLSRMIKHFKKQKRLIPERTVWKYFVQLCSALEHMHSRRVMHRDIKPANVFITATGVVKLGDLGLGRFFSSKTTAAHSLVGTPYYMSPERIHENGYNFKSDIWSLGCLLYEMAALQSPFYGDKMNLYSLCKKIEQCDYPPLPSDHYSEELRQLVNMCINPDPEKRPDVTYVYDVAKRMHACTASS

[9] = molecular target: Serine/threonine-protein kinase Nek7 (Homo sapiens) (UniProt Q8TDX7); details: at 1 µM
[10] = molecular target: T4, Serine/threonine-protein kinase Nek9 (Homo sapiens) (UniProt Q8TD19); details: at 0.1 µM
T4 sequence (whole entry): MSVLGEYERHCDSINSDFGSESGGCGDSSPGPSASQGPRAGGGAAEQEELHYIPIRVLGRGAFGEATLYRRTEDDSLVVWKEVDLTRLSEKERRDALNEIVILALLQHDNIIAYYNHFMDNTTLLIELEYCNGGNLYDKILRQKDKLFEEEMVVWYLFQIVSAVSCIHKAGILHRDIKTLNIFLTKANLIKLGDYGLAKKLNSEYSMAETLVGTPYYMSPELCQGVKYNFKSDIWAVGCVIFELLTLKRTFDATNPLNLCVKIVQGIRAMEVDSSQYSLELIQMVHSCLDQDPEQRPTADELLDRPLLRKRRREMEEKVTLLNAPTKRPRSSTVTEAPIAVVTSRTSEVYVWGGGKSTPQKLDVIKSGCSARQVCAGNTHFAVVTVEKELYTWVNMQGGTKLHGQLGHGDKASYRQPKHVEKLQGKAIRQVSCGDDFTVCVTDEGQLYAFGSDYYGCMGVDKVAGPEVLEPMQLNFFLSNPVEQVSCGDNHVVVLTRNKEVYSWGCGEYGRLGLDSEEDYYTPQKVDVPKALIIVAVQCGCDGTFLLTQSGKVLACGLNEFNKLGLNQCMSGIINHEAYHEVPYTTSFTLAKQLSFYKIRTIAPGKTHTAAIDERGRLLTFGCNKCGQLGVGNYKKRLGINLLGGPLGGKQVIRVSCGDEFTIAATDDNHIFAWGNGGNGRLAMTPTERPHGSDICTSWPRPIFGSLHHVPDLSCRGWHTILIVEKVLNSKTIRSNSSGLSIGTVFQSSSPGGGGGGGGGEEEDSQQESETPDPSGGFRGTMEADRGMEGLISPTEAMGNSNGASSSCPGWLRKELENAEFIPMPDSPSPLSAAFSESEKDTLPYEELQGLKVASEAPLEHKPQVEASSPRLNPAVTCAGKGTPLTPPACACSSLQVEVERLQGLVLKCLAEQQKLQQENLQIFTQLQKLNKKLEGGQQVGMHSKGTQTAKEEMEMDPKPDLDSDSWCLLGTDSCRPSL

[11] = molecular target: T4, Serine/threonine-protein kinase Nek9 (Homo sapiens); details: at 1 µM
[12] = molecular target: Serine/threonine-protein kinase PLK1 (Homo sapiens) (UniProt P53350); details: at 0.1 µM
Chain of Serine/threonine-protein kinase PLK1 (Homo sapiens) (P53350 whole entry): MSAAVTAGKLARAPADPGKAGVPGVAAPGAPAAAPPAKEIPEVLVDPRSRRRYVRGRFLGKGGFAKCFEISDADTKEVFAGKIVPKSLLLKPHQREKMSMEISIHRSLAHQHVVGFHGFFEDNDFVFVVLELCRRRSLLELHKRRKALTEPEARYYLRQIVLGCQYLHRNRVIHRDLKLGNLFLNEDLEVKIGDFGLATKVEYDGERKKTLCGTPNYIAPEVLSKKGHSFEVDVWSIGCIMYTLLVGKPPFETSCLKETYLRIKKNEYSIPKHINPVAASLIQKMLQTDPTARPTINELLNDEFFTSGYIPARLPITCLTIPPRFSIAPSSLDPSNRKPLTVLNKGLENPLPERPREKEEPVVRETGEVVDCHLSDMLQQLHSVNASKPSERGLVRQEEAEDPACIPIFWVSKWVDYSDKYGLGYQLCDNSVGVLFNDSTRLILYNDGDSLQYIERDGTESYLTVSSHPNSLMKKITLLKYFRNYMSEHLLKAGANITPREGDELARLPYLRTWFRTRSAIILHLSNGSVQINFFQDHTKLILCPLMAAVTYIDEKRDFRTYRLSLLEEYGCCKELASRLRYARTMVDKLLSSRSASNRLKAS

[13] = molecular target: Serine/threonine-protein kinase PLK1 (Homo sapiens) (UniProt P53350); details: at 1 µM
[14] = molecular target: T5, Dual specificity protein kinase TTK (Homo sapiens) (UniProt P33981); details: at 0.1 µM
T5 sequence (whole entry): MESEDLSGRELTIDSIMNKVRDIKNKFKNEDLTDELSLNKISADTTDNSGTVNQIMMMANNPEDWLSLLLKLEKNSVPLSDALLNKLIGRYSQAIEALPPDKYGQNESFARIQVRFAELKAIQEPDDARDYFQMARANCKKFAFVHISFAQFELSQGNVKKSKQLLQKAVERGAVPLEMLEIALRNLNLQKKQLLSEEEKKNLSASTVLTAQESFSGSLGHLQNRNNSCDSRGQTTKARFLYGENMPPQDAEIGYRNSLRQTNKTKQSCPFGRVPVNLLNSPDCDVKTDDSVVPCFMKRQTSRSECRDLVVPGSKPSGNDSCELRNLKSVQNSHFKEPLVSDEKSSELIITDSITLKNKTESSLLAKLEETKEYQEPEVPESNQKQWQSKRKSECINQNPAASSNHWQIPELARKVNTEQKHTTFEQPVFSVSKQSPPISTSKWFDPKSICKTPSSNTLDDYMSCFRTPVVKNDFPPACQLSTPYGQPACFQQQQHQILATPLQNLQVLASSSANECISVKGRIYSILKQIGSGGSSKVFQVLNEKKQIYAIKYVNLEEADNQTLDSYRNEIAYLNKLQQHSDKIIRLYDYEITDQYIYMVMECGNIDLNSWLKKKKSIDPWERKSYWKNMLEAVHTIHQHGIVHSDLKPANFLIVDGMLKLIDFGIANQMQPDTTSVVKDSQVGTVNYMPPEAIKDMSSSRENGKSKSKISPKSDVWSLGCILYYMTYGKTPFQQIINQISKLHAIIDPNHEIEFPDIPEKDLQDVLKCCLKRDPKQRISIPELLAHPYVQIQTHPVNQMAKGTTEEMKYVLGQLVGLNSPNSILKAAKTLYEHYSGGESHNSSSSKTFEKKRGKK

[15] = system: T6, Receptor-type tyrosine-protein kinase FLT3 (Homo sapiens), P36888 [D835Y]; details: at 1 µM
T6 sequence (whole entry): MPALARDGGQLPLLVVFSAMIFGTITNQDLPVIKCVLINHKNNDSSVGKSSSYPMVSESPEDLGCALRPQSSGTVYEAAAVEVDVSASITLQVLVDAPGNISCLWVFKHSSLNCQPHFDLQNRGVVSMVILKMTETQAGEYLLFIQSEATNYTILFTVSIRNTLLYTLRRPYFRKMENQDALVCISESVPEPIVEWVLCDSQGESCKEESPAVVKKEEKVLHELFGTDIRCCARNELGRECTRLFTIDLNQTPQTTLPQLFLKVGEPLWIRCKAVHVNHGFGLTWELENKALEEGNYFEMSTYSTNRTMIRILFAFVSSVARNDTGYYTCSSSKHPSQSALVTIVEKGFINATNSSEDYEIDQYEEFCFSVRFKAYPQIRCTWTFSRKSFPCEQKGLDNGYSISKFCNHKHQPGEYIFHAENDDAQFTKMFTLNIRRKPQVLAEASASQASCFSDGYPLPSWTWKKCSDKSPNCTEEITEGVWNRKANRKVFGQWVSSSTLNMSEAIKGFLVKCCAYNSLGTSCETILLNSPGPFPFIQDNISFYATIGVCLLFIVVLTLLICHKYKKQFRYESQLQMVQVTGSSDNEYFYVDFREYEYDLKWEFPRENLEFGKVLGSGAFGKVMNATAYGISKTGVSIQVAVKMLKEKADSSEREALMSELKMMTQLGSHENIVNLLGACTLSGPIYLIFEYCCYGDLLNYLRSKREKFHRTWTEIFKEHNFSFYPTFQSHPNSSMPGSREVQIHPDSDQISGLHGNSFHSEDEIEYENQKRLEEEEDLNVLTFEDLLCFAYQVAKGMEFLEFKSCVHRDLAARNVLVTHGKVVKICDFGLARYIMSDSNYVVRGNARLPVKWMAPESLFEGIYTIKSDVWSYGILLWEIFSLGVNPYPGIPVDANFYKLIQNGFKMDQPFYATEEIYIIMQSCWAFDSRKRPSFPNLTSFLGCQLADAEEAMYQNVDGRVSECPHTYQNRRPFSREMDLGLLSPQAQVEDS

[16] = molecular target: Vascular endothelial growth factor receptor 3 (Homo sapiens) (UniProt P35916); details: at 0.1 µM
Chain of Vascular endothelial growth factor receptor 3 (Homo sapiens) (P35916 whole entry): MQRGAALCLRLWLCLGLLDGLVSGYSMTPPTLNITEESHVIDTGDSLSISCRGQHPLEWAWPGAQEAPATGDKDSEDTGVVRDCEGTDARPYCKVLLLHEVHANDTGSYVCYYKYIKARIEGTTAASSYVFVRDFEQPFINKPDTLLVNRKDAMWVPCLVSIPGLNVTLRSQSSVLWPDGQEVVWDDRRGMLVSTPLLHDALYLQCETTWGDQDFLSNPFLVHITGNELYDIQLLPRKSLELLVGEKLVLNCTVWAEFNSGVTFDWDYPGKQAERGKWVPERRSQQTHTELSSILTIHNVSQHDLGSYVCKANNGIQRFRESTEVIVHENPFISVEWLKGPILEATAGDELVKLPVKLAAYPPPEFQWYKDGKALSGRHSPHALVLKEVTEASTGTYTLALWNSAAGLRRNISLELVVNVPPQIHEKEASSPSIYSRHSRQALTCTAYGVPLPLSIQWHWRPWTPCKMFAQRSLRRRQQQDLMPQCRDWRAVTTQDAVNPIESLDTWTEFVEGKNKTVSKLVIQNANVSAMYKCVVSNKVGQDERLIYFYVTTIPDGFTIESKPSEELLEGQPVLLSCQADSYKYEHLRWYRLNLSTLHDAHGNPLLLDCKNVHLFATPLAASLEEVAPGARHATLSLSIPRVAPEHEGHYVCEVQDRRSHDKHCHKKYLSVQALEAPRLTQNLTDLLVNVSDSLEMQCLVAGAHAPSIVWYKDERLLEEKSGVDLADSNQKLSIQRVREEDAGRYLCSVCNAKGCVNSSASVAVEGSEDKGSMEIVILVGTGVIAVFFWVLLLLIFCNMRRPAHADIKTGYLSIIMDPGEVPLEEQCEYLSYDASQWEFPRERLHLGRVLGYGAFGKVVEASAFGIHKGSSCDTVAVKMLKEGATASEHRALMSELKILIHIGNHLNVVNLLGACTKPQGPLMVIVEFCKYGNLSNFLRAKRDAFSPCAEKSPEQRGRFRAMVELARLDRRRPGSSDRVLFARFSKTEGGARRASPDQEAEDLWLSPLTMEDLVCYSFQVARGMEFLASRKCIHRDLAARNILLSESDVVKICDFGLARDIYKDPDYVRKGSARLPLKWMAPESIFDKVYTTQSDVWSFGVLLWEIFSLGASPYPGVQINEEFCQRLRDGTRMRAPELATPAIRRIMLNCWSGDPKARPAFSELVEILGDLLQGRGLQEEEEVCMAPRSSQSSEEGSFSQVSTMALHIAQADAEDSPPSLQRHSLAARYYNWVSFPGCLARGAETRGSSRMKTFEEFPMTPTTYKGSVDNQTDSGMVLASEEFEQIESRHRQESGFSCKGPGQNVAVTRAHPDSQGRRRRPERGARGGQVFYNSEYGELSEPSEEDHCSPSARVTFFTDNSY

[17] = molecular target: Vascular endothelial growth factor receptor 3 (Homo sapiens) (UniProt P35916); details: at 1 µM
[18] = molecular target: Macrophage colony-stimulating factor 1 receptor (Homo sapiens) (UniProt P07333); details: at 0.1 µM
Chain of Macrophage colony-stimulating factor 1 receptor (Homo sapiens) (P07333 whole entry): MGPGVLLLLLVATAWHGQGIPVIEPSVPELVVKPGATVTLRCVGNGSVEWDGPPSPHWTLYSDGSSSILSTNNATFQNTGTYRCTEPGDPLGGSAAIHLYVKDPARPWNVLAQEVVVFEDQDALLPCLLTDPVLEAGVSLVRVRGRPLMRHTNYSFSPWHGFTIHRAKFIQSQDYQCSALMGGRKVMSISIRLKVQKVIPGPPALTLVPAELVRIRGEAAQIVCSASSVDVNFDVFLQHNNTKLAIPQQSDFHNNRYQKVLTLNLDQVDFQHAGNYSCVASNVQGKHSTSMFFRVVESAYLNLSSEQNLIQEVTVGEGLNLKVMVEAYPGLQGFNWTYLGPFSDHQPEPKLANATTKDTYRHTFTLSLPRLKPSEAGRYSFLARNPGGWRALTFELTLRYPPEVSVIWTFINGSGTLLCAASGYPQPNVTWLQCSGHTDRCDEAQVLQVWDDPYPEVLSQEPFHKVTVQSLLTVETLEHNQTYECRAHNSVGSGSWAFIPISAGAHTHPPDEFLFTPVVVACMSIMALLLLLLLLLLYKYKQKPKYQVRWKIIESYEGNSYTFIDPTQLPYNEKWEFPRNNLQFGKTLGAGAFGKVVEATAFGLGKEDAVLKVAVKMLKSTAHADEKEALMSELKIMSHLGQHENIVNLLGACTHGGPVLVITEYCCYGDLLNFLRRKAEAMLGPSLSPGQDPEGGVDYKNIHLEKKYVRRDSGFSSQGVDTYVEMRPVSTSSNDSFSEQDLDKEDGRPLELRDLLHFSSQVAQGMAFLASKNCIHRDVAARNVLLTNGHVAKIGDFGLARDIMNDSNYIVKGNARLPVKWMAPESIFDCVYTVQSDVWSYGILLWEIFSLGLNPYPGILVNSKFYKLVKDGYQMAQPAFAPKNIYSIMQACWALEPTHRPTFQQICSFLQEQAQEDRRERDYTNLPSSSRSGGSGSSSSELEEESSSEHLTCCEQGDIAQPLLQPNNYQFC

[19] = molecular target: Macrophage colony-stimulating factor 1 receptor (Homo sapiens) (UniProt P07333); details: at 1 µM
[20] = molecular target: Tyrosine-protein kinase Fyn (Homo sapiens) (UniProt P06241); details: at 0.1 µM
Chain of Tyrosine-protein kinase Fyn (Homo sapiens) (P06241 2-537 limits assumed): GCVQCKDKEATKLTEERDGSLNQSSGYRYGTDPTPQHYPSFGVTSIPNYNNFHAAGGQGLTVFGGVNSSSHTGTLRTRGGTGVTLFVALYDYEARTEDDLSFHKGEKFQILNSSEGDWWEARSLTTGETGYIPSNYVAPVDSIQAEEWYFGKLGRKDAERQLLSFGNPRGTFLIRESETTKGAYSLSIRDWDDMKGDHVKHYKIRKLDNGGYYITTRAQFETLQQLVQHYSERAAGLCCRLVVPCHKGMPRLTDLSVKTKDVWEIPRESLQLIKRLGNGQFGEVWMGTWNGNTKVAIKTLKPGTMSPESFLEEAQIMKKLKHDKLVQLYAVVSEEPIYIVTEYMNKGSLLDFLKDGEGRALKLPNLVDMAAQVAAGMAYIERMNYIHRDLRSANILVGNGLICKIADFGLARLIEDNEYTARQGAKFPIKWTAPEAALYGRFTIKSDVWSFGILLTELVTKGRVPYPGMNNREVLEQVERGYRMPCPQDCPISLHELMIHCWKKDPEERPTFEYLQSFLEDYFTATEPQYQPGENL

Row | Compound | inhibition [1] | inhibition [2] | inhibition [3] | inhibition [4] | inhibition [5] | inhibition [6] | inhibition [7] | inhibition [8] | inhibition [9] | inhibition [10] | inhibition [11] | inhibition [12] | inhibition [13] | inhibition [14] | inhibition [15] | inhibition [16] | inhibition [17] | inhibition [18] | inhibition [19] | inhibition [20]
1 | Fc1ccc(-c2nn3ncccc3c2-c2ccnc(Nc3ccc4c(c3)OCCO4)n2)cc1 | 7.06% | 2.45% | 1.02% | 5.03% | 4.48% | 0.64% | 3.68% | 6.98% | 4.83% | 6.56% | 12% | 3.5% | 28.8% | 8.44% | 2.87% | 7.5% | 47.7% | 14.4% | 59.1% | 47%
2 | CCn1c(-c2nonc2N)nc2c(C#CC(C)(C)O)ncc(OC3CCNCC3)c21 | 95.8% | 2.28% | 2.37% | 3.31% | 2.51% | -0.18% | 1.86% | -3.88% | 5.15% | 2.14% | 5.22% | 2.8% | 5% | 5.34% | 0.12% | 8.92% | 26.6% | 1.2% | 2.92% | 1.53%
3 | NS(=O)(=O)c1ccc(Nc2ncc(-c3ccccc3)o2)cc1 | 5.67% | 2.41% | 5.75% | 4.32% | 4.17% | 2.71% | 1.65% | 2.06% | 2.65% | 3.91% | 5.13% | 1.46% | 3.33% | 6.13% | 21.6% | 3.67% | 9.2% | 6.69% | 32.5% | 1.12%
